PubChem BioAssay (NCI)
About 79,000 compounds went through this panel and 15% of them were active in at least one assay; those are over-represented in the sample as a whole. Unmarked numbers belong to inactive results. The source made the active and inactive calls. No stated cut-off is given here; in the data, active means growth inhibition above about 70%; inactive means the rest.

Columns and labels:
[1] = NCI Yeast Anticancer Drug Screen. Data for the wt1 strain (AID 149);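 further: 0% = growth of vehicle-treated wt1 cultures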; conditions: S. cerevisiae wt1 strain (SPY 50644) growth inhibition, active compounds read high
Summary of the method: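 Measured: growth of wt1 yeast under compound versus vehicle treatment, reported as inhibition.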

[2] = NCI Yeast Anticancer Drug Screen. Data for the rad50EPP+ strain (AID 151);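 further: 0% = growth of vehicle-treated control cultures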; conditions: S. cerevisiae rad50 mutant strain, active compounds read high
Summary of the method: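 One strain with a rad50 alteration (rad50EPP+) was compound-treated, its growth then compared to that of vehicle controls.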

[3] = NCI Yeast Anticancer Drug Screen. Data for the mgt1 strain (AID 153); conditions: S. cerevisiae mgt1 mutant growth inhibition, active compounds read high
Summary of the method: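 After exposure of the mgt1 yeast mutant to compound, growth was measured and reported as inhibition compared with vehicle controls.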

[4] = NCI Yeast Anticancer Drug Screen. Data for the rad50 strain (AID 155);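 further: 0% = growth of vehicle-only cultures of the same strain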; conditions: S. cerevisiae rad50 strain growth inhibition, active compounds read high
Summary of the method: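 Growth of the mutant yeast was measured after compound exposure and referenced to vehicle-treated cultures.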

[5] = NCI Yeast Anticancer Drug Screen. Data for the mec2-1 strain (AID 157); conditions: S. cerevisiae mec2-1 strain, active compounds read high
Summary of the method: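 Test agents were screened against the mec2-1 yeast strain, with defined DNA repair or cell cycle alteration. Growth was scored as inhibition against vehicle-only controls.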

[6] = NCI Yeast Anticancer Drug Screen. Data for the rad14 strain (AID 159);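 further: 0% = growth of vehicle-treated control cultures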; conditions: S. cerevisiae rad14 strain growth inhibition, active compounds read high
Summary of the method: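 Here, inhibition of yeast growth was measured after compound exposure, using a strain with a genetic defect in DNA damage repair and vehicle-treated cultures as the reference.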

[7] = NCI Yeast Anticancer Drug Screen. Data for the sgs1 mgt1 strain (AID 161);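 further: 0% = growth of cultures given vehicle only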; conditions: S. cerevisiae sgs1 mgt1 strain, active compounds read high
Summary of the method: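 Genetically altered yeast, compound exposure, growth inhibition relative to vehicle.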

[8] = NCI Yeast Anticancer Drug Screen. Data for the CLN2oe strain (AID 163);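 further: 0% = growth of vehicle-only control cultures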; conditions: S. cerevisiae CLN2oe strain, active compounds read high
Summary of the method: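 Here, growth inhibition in a cell-cycle-altered yeast strain after compound exposure was quantified against vehicle control growth.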

[9] = NCI Yeast Anticancer Drug Screen. Data for the cln2 rad14 strain (AID 165);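 further: 0% = growth equal to vehicle treated cultures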; conditions: S. cerevisiae cln2 rad14 strain, active compounds read high
Summary of the method: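 Growth of compound-exposed yeast (cln2 rad14 genotype) measured and expressed as inhibition relative to vehicle.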

[10] = NCI Yeast Anticancer Drug Screen. Data for the bub3 strain (AID 167); conditions: S. cerevisiae bub3 mutant strain, active compounds read high
Summary of the method: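 Whole-cell yeast assay. The mutant strain was incubated with compounds, and growth inhibition was determined by comparison with vehicle-treated cells.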

[11] = NCI Yeast Anticancer Drug Screen. Data for the wt2 strain (AID 169);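 further: 0% = growth of vehicle-treated yeast cultures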; conditions: S. cerevisiae wt2 strain growth inhibition, active compounds read high
Summary of the method: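 Genetically defined yeast strains from a DNA-repair/cell-cycle panel were used. Compound-exposed yeast growth was measured, and the inhibition was calculated relative to vehicle treatment.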

[12] = NCI Yeast Anticancer Drug Screen. Data for the mlh1 strain (AID 171);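 further: 0% = growth of vehicle-treated control cultures of the same strain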; conditions: S. cerevisiae mlh1 strain growth inhibition, active compounds read high
Summary of the method: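 Here the genetically defined yeast mutant is grown with each compound, and the extent to which its growth falls below that of vehicle-exposed cells is reported.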

[13] = NCI Yeast Anticancer Drug Screen. Data for the sgs1 strain (AID 173);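 further: 0% = growth of vehicle-only control cultures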; conditions: S. cerevisiae sgs1 mutant, active compounds read high
Summary of the method: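 Relative growth inhibition, referenced to vehicle, was determined in a yeast strain with a defined alteration affecting DNA damage repair or cell cycle control after compound exposure.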

[14] = NCI Yeast Anticancer Drug Screen. Data for the mlh1 rad18 strain (AID 175); conditions: S. cerevisiae mlh1 rad18 strain growth inhibition, active compounds read high
Summary of the method: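 In this whole-cell yeast screen, a strain with altered DNA damage repair is challenged with compound, and its growth is measured against matched vehicle-treated controls.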

[15] = NCI Yeast Anticancer Drug Screen. Data for the rad18 strain (AID 177); conditions: S. cerevisiae rad18 mutant growth inhibition, active compounds read high
Summary of the method: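 Screen uses a yeast strain with a defined lesion in DNA damage repair; compound effect is read as loss of growth compared to untreated vehicle cultures.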

[16] = at 5.0 µM (retest, dose inferred, filed as 0.5)
[17] = at 50.0 µM (retest, dose inferred, filed as 5.0)

CN(C)N=Nc1ccc(NC=O)cc1
growth inhibition ([1]; at 1.2 µM): -2% | growth inhibition ([1]; at 3.7 µM): 1% | growth inhibition ([1]; at 11.0 µM): 9% | growth inhibition ([1]; at 33.0 µM): 92% (active) | growth inhibition ([1]; at 100.0 µM): 99% (active) | growth inhibition ([2]; at 1.2 µM): 11% | growth inhibition ([2]; at 3.7 µM): 6% | growth inhibition ([2]; at 11.0 µM): 8% | growth inhibition ([2]; at 33.0 µM): 86% (active) | growth inhibition ([2]; at 100.0 µM): 98% (active) | growth inhibition ([3]; at 1.2 µM): 20% | growth inhibition ([3]; at 3.7 µM): 27% | growth inhibition ([3]; at 11.0 µM): 23% | growth inhibition ([3]; at 33.0 µM): 88% (active) | growth inhibition ([3]; at 100.0 µM): 99% (active) | growth inhibition ([4]; at 1.2 µM): 5% | growth inhibition ([4]; at 3.7 µM): 4% | growth inhibition [4, 16]: 23% | growth inhibition ([4]; at 11.0 µM): 17% | growth inhibition ([4]; at 33.0 µM): 97% (active) | growth inhibition [4, 17]: 67% | growth inhibition ([4]; at 50.0 µM): 89.7% (active) | growth inhibition ([4]; at 100.0 µM): 99% (active) | growth inhibition ([5]; at 1.2 µM): 0% | growth inhibition ([5]; at 3.7 µM): 13% | growth inhibition [5, 16]: 23% | growth inhibition ([5]; at 11.0 µM): 20% | growth inhibition ([5]; at 33.0 µM): 90% (active) | growth inhibition [5, 17]: 47% | growth inhibition ([5]; at 50.0 µM): 91.8% (active) | growth inhibition ([5]; at 100.0 µM): 99% (active) | growth inhibition ([6]; at 1.2 µM): 6% | growth inhibition ([6]; at 3.7 µM): 3% | growth inhibition ([6]; at 11.0 µM): 9% | growth inhibition ([6]; at 33.0 µM): 77% (active) | growth inhibition ([6]; at 100.0 µM): 98% (active) | growth inhibition [7, 16]: -7% | growth inhibition [7, 17]: -44% | growth inhibition ([7]; at 50.0 µM): 66.2% | growth inhibition ([8]; at 1.2 µM): 31% | growth inhibition ([8]; at 3.7 µM): 27% | growth inhibition ([8]; at 11.0 µM): 49% | growth inhibition ([8]; at 33.0 µM): 98% (active) | growth inhibition ([8]; at 100.0 µM): 99% (active) | growth inhibition [9, 16]: -7% | growth inhibition [9, 17]: -19% | growth inhibition ([9]; at 50.0 µM): 85.2% (active) | growth inhibition ([10]; at 1.2 µM): 15% | growth inhibition ([10]; at 3.7 µM): 18% | growth inhibition [10, 16]: -3% | growth inhibition ([10]; at 11.0 µM): 27% | growth inhibition ([10]; at 33.0 µM): 94% (active) | growth inhibition [10, 17]: -22% | growth inhibition ([10]; at 50.0 µM): 78.7% (active) | growth inhibition ([10]; at 100.0 µM): 99% (active) | growth inhibition ([11]; at 1.2 µM): 18% | growth inhibition ([11]; at 3.7 µM): 9% | growth inhibition ([11]; at 11.0 µM): 14% | growth inhibition ([11]; at 33.0 µM): 96% (active) | growth inhibition ([11]; at 100.0 µM): 99% (active) | growth inhibition ([12]; at 1.2 µM): 2% | growth inhibition ([12]; at 3.7 µM): -7% | growth inhibition ([12]; at 11.0 µM): 6% | growth inhibition ([12]; at 33.0 µM): 91% (active) | growth inhibition ([12]; at 100.0 µM): 99% (active) | growth inhibition ([13]; at 1.2 µM): 2% | growth inhibition ([13]; at 3.7 µM): -5% | growth inhibition ([13]; at 11.0 µM): 8% | growth inhibition ([13]; at 33.0 µM): 93% (active) | growth inhibition ([13]; at 100.0 µM): 99% (active) | growth inhibition [14, 16]: 32% | growth inhibition [14, 17]: 65% | growth inhibition ([14]; at 50.0 µM): 87.4% (active) | growth inhibition ([15]; at 1.2 µM): 19% | growth inhibition ([15]; at 3.7 µM): 24% | growth inhibition ([15]; at 11.0 µM): 35% | growth inhibition ([15]; at 33.0 µM): 98% (active) | growth inhibition ([15]; at 100.0 µM): 99% (active)
